Calls of active or inactive are those of the source. The calls were made as follows: active = hit-call score of the fitted dose curve at least 0.9, where 1 is the maximum; inactive = score below 0.9.
Assay: ATG_PBREM_CIS: Attagene CIS-FACTORIAL HepG2 Assay for human Phenobarbital-responsive Enhancer Module (PBREM) (AID 2282955)
Settings: HepG2 PBREM cis-reporter, Attagene multiplexed transcription; actives raise or lower the signal
Experimental: ATG_CIS is a cell-based, multiplexed-readout assay that uses HepG2, a human liver cell line, with measurements taken at 24 hours after chemical dosing in a 24-well plate.ATG_PBREM_CIS is one of 52 assay component(s) measured or calculated from the ATG_CIS assay. It is designed to make measurements of mRNA induction, a form of inducible reporter, as detected with fluorescence intensity signals by Reverse transcription polymerase chain reaction (RT-PCR) and Capillary electrophoresis technology.Data from the assay component ATG_PBREM_CIS was analyzed into 1 assay endpoint. This assay endpoint, ATG_PBREM_CIS, was analyzed with bidirectional fitting relative to DMSO as the negative control and baseline of activity. Using a type of inducible reporter, measures of mRNA for gain or loss-of-signal activity can be used to understand the reporter gene at the transcription factor-level as they relate to the gene NR1I3. Furthermore, this assay endpoint can be referred to as a primary readout, because this assay has produced multiple assay endpoints where this one serves a reporter gene function. To generalize the intended target to other relatable targets, this assay endpoint is annotated to the nuclear receptor intended target family, where the subfamily is non-steroidal.
Human liver HepG2 cells are transiently transfected with multiple reporter transcription units (MRTUs) in 6-well plates using FuGene 6 reagent (Roche; 3 ml FuGene/1 mg DNA). The MRTU constructs are regulated by a cis-regulating element (promoter). […] A major difference between the CIS and TRANS system is that in CIS activities of endogenous TFs are measured, whereas the TRANS assay evaluates changes in activities of exogenous, chimeric NR-Gal4 proteins. […] At the end of 24 hour incubation, total RNA was isolated using TriZol reagent (Invitrogen). The isolated RNA is then reverse-transcribed using oligo(dT) primer and Mo-MLV reverse transcriptase (Invitrogen) with DNAse I (Ambion) treatment for 30 min. The one-tenth of the produced cDNA was amplified by PCR using Taq DNA polymerase (Invitrogen) and two reporter sequence-specific primers. The PCR products were fluorescently labeled by primer extension with 6-arboxyfluorescein (6-FAM) 5'-labeled reporter sequence-specific primer (2 min at 95 C, 20 s at 68 C and 10 min at 72 C) and these products were digested with 5U of HpaI (New England Biolabs) for 2h at 37 C. The fragments were purified using Qiaquick PCR columns (Qiagen), analyzed on an ABI 3130xL genetic analyzer (Applied Biosystems) with peak positions identified by using a set of X-rhodamine (ROX)-labeled MapMarker1000 molecular weight standards (BioVentures). The raw capillary electrophoresis data was processed using Attagraph software (Attagene).

Row | Structure (SMILES) | outcome | AC50
1 | C=CC(=O)OCCn1c(=O)n(CCOC(=O)C=C)c(=O)n(CCOC(=O)C=C)c1=O | inactive | 
2 | CCOC(=O)c1ccccc1OC | inactive | 
3 | CC(=O)OCC=Cc1ccccc1 | inactive | 
4 | CC(C)=CCCC(C)=CCCC(C)=CCO | inactive | 
5 | CCCCCCC#CC(=O)OC | inactive | 
6 | CN1Cc2c(N)cccc2C(c2ccccc2)C1 (stereo not given) | inactive | 
7 | CC(C)=CCC[C@](C)(O)[C@@H]1CC=C(C)CC1 | inactive | 
8 | NC(=O)c1ccccc1Cl | inactive | 
9 | CC(C)C1CCC(O)CC1 (stereo not given) | inactive | 
10 | CC1(CO)CN(c2ccccc2)NC1=O (stereo not given) | inactive | 
11 | CCCCCCCCCOC(C)=O | inactive | 
12 | C[Si](O[Si](C)(C)C)O[Si](C)(C)C | inactive | 
13 | CC(CCO)CCCC(C)(C)O (stereo not given) | inactive | 
14 | O=C(O)CCCCCCCC(=O)O | inactive | 
15 | CC1=CCC2C(C1)C2(C)C (stereo not given) | inactive | 
16 | CCCCCCCCCCCCCCCCCC(=O)OCC(CC)CCCC (stereo not given) | inactive | 
17 | COCCCOc1ccnc(CS(=O)c2nc3ccccc3[nH]2)c1C (stereo not given) | inactive | 
18 | CC(C)(COC(=O)c1ccccc1)COC(=O)c1ccccc1 | inactive | 
19 | CC(=O)Nc1ccccc1O | inactive | 
20 | CCCCCCCCC | inactive | 

Row | Structure (SMILES) | outcome | AC50
21 | C=CC(=O)OCC(O)COc1ccccc1 (stereo not given) | inactive | 
22 | CC(C#N)(CCC(=O)O)N=NC(C)(C#N)CCC(=O)O (stereo not given) | inactive | 
23 | CC1(C)OC[C@@H]2O[C@@]3(C(=O)O)OC(C)(C)O[C@H]3[C@@H]2O1 | inactive | 
24 | C=CCOC(=O)CCC1CCCCC1 | inactive | 
25 | Cc1ccc(S)cc1 | inactive | 
26 | CCCCCCCCCCCCCCCC(=O)OC[C@H](O)[C@H]1OC(=O)C(O)=C1O |  | 71.7 µM (active)
27 | CC(=O)[O][Al][O]C(C)=O | inactive | 
28 | Cc1ncc([N+](=O)[O-])n1C | inactive | 
29 | C#C[C@]1(O)CC[C@H]2[C@@H]3CCC4=Cc5oncc5C[C@]4(C)[C@H]3CC[C@@]21C |  | 5.83 µM (active)
30 | NCCCN1CCOCC1 | inactive | 
31 | O=C(Nc1ccccc1)c1cc([N+](=O)[O-])ccc1Cl | inactive | 
32 | O=[N+]([O-])c1cc(C(F)(F)F)ccc1Cl | inactive | 
33 | CCCCCC(=O)OCCc1ccccc1 | inactive | 
34 | CC(C)(N)CO | inactive | 
35 | COC(C(=O)O)c1ccccc1 (stereo not given) | inactive | 
36 | N#Cc1ccccc1 | inactive | 
37 | CN(CCOc1ccc(CC2SC(=O)NC2=O)cc1)c1ccccn1 (stereo not given) |  | 66.1 µM (active)
38 | CC(C)c1ccc(C(C)C)cc1 | inactive | 
39 | Nc1cc(Cl)c(O)c(Cl)c1 |  | 84.9 µM (active)
40 | COC(=O)Cc1cccc2ccccc12 | inactive | 

From PubChem BioAssay (EPA / NIEHS)
